In publication PMC11995724, “Antibiotic target discovery by integrated phenotypic and activity-based profiling of electrophilic fragments” (Cell chemical biology, 2025):
The whole screen tested about 3,200 compounds, of which about 110 (3.4%) showed an effect of 50% or more. This is one part of a sample in which strong results are shown more often than they occur.

System: T1, V. cholerae SAD30
T1 construct: SAD30
Design: species or system S. aureus MSSA476 (TSB) or V. cholerae SAD30 (LB); 384-well bacterial growth screen at 25 uM, OD600 relative to DMSO control
Conditions: relative growth, OD600, LB; 25 µM; inhibitor

Question: Which “% of control remaining” value does the source give for `COc1ccc(CCN2C(=O)C=CC2=O)cc1OC` [10-H07, 1-[2-(3,4-dimethoxyphenyl)ethyl]-2,5-dihydro-1H-pyrrole-2,5-dione] here?
Answer: Its value is 98.344%.

Question: For `Cc1oc(C(N)=O)cc1C(=O)CCl` [10-M05, 4-(2-chloroacetyl)-5-methylfuran-2-carboxamide], which “% of control remaining” value is on record?
Answer: The value was 20.4169%.

Question: Which “% of control remaining” value does the source give for `Cc1cc(C)c(C(=O)CCl)c(C)c1` [10-C08, 2-chloro-1-(2,4,6-trimethylphenyl)ethan-1-one] here?
Answer: The value was 98.9675%.

Question: How did the “% of control remaining” value turn out when `COc1ccc(CCNC(=O)CCl)cc1` [5-H12, 2-chloro-N-[2-(4-methoxyphenyl)ethyl]acetamide] was run?
Answer: The value was 68.593%.

Question: How did the “% of control remaining” value turn out when `N#CC(=Cc1cccc(-c2ccncc2)c1)C(=O)NCc1ccco1` [9-B06, 2-cyano-N-[(furan-2-yl)methyl]-3-[3-(pyridin-4-yl)phenyl]prop-2-enamide] was run?
Answer: Its value is 87.4915%.

Question: With `C=CCNC(=O)C(C#N)=Cc1cccc(C(F)(F)F)c1` [8-L09, 2-cyano-N-(prop-2-en-1-yl)-3-[3-(trifluoromethyl)phenyl]prop-2-enamide] as the molecule, how does the “% of control remaining” value read?
Answer: Its value is 71.8559%.

Question: For `CN(C)CCN1C(=O)C=CC1=O` [10-G11, 1-[2-(dimethylamino)ethyl]-2,5-dihydro-1H-pyrrole-2,5-dione], which “% of control remaining” value is on record?
Answer: The value was 99.9026%.

Question: For `N#CC(=Cc1cccc(Cl)c1Cl)C(=O)NCCc1ccccc1` [8-J06, 2-cyano-3-(2,3-dichlorophenyl)-N-(2-phenylethyl)prop-2-enamide], which “% of control remaining” value is on record?
Answer: Its value is 78.9259%.

Question: How did the “% of control remaining” value turn out when `C=CC(=O)Nc1ccc(C)cc1S(=O)(=O)N1CCOCC1` [1-O13, N-[4-methyl-2-(morpholine-4-sulfonyl)phenyl]prop-2-enamide] was run?
Answer: Its value is 87.2945%.

Question: For `C=CC(=O)N1CCC(C(=O)N[C@H]2CCC[C@H]2O)CC1` [2-K04, N-[(1S,2R)-2-hydroxycyclopentyl]-1-(prop-2-enoyl)piperidine-4-carboxamide], which “% of control remaining” value is on record?
Answer: Its value is 95.9085%.

Question: For `N#CC(=Cc1ccc(O)cc1)C(=O)NCCc1c(F)cccc1F` [9-I16, 2-cyano-N-[2-(2,6-difluorophenyl)ethyl]-3-(4-hydroxyphenyl)prop-2-enamide], which “% of control remaining” value is on record?
Answer: The value was 83.8205%.

Question: `Cc1cc(C(=O)CCl)c(C)n1-c1ccc(Cl)cc1` [10-H18, 2-chloro-1-[1-(4-chlorophenyl)-2,5-dimethyl-1H-pyrrol-3-yl]ethan-1-one] was tested. Which “% of control remaining” value did it give?
Answer: Its value is 103.331%.

Question: For `COc1ccc2c(c1)OCCN(C(=O)C(C)Cl)C2` (stereo not drawn) [7-E04, 2-chloro-1-(8-methoxy-2,3,4,5-tetrahydro-1,4-benzoxazepin-4-yl)propan-1-one], which “% of control remaining” value is on record?
Answer: The value was 86.04%.

Question: Which “% of control remaining” value does the source give for `C=CC(=O)N1CCC(C(=O)N2CCN(c3ccnc(C)n3)CC2)CC1` [2-L06, 1-{4-[4-(2-methylpyrimidin-4-yl)piperazine-1-carbonyl]piperidin-1-yl}prop-2-en-1-one] here?
Answer: The value was 88.9607%.

Question: How did the “% of control remaining” value turn out when `COc1ccc(-c2nn(-c3ccccc3)cc2C=C(C#N)C(N)=O)cc1` [8-L16, 2-cyano-3-[3-(4-methoxyphenyl)-1-phenyl-1H-pyrazol-4-yl]prop-2-enamide] was run?
Answer: Its value is 71.7199%.

Question: How did the “% of control remaining” value turn out when `O=C(CCl)Nc1nc2c(s1)CCc1ccccc1-2` [6-D03, 2-chloro-N-{4H,5H-naphtho[1,2-d][1,3]thiazol-2-yl}acetamide] was run?
Answer: The value was 105.868%.

Question: How did the “% of control remaining” value turn out when `CC(Cl)C(=O)N1CCN(Cc2ccc3ccccc3n2)CC1` (stereo not drawn) [7-A15, 2-chloro-1-{4-[(quinolin-2-yl)methyl]piperazin-1-yl}propan-1-one] was run?
Answer: Its value is 80.0925%.

Question: How did the “% of control remaining” value turn out when `O=C(CCl)N1CCN(S(=O)(=O)c2cccc([N+](=O)[O-])c2)CC1` [4-C19, 2-chloro-1-[4-(3-nitrobenzenesulfonyl)piperazin-1-yl]ethan-1-one] was run?
Answer: The value was 91.0934%.

Question: With `CCc1ccc(C(=O)CCl)cc1` [10-F18, 2-chloro-1-(4-ethylphenyl)ethan-1-one] as the molecule, how does the “% of control remaining” value read?
Answer: The value was 26.1835%.

Question: For `COc1cccc(NC(=O)C(C)Cl)c1` (centres unmarked) [6-I03, 2-chloro-N-(3-methoxyphenyl)propanamide], which “% of control remaining” value is on record?
Answer: Its value is 100.863%.

Question: With `Cc1c(Cl)cccc1N1C(=O)C=CC1=O` [10-B17, 1-(3-chloro-2-methylphenyl)-2,5-dihydro-1H-pyrrole-2,5-dione] as the molecule, how does the “% of control remaining” value read?
Answer: The value was 23.3781%.

Question: `Cc1noc(C)c1C(=O)CCl` [10-K13, 2-chloro-1-(3,5-dimethyl-1,2-oxazol-4-yl)ethan-1-one] was tested. Which “% of control remaining” value did it give?
Answer: Its value is 23.0664%.

Question: `COc1ccc(NC(=O)CCl)c([N+](=O)[O-])c1` [4-I21, 2-chloro-N-(4-methoxy-2-nitrophenyl)acetamide] was tested. Which “% of control remaining” value did it give?
Answer: Its value is 107.311%.

Question: Which “% of control remaining” value does the source give for `Cn1ccnc1C(=O)CCl` [10-C15, 2-chloro-1-(1-methyl-1H-imidazol-2-yl)ethan-1-one] here?
Answer: Its value is 101.461%.

Question: With `CC(=O)NCCc1cc(C(=O)CCl)ccc1F` [10-O05, N-{2-[5-(2-chloroacetyl)-2-fluorophenyl]ethyl}acetamide] as the molecule, how does the “% of control remaining” value read?
Answer: Its value is 118.138%.

Question: Which “% of control remaining” value does the source give for `CC(Cl)C(=O)c1ccc(F)c(F)c1` (stereo not drawn) [10-A17, 2-chloro-1-(3,4-difluorophenyl)propan-1-one] here?
Answer: The value was 103.955%.

Question: Which “% of control remaining” value does the source give for `CCN(c1ccc(C(=O)CCl)cc1)S(C)(=O)=O` [10-F04, N-[4-(2-chloroacetyl)phenyl]-N-ethylmethanesulfonamide] here?
Answer: The value was 100.994%.

Question: With `C=CC(=O)NCCC(=O)N1CCCN(c2cccnn2)CC1` [2-P16, N-{3-oxo-3-[4-(pyridazin-3-yl)-1,4-diazepan-1-yl]propyl}prop-2-enamide] as the molecule, how does the “% of control remaining” value read?
Answer: The value was 95.7541%.

Question: With `CN(C(=O)CCl)C1CCN(c2ccccc2F)C1=O` (stereo not drawn) [5-A18, 2-chloro-N-[1-(2-fluorophenyl)-2-oxopyrrolidin-3-yl]-N-methylacetamide] as the molecule, how does the “% of control remaining” value read?
Answer: Its value is 104.066%.

Question: With `C=CC(=O)N(Cc1cn2ccccc2n1)C1CC1` [3-J21, N-cyclopropyl-N-({imidazo[1,2-a]pyridin-2-yl}methyl)prop-2-enamide] as the molecule, how does the “% of control remaining” value read?
Answer: Its value is 90.3253%.

Question: For `CC(Cl)C(=O)Nc1ccc(F)c(F)c1F` (stereo not drawn) [4-O08, 2-chloro-N-(2,3,4-trifluorophenyl)propanamide], which “% of control remaining” value is on record?
Answer: Its value is 95.579%.

Question: For `O=C(CCl)NCCOc1cccc(F)c1` [6-G03, 2-chloro-N-[2-(3-fluorophenoxy)ethyl]acetamide], which “% of control remaining” value is on record?
Answer: The value was 108.75%.

Question: How did the “% of control remaining” value turn out when `CC(Cl)C(=O)N1CCN(c2cc(-c3ccccc3F)n[nH]2)CC1` (centres unmarked) [6-N20, 2-chloro-1-{4-[3-(2-fluorophenyl)-1H-pyrazol-5-yl]piperazin-1-yl}propan-1-one] was run?
Answer: The value was 84.7853%.

Question: Which “% of control remaining” value does the source give for `CCc1cccc2c(C(=O)CCl)c[nH]c12` [10-C12, 2-chloro-1-(7-ethyl-1H-indol-3-yl)ethan-1-one] here?
Answer: Its value is 24.3133%.

Question: How did the “% of control remaining” value turn out when `COC(=O)c1cccc(C(=O)CCl)c1` [10-I11, methyl 3-(2-chloroacetyl)benzoate] was run?
Answer: Its value is 32.4177%.

Question: How did the “% of control remaining” value turn out when `CN(Cc1ccc(N(C)C)cc1)C(=O)CCl.Cl` [5-F06, 2-chloro-N-{[4-(dimethylamino)phenyl]methyl}-N-methylacetamide hydrochloride] was run?
Answer: Its value is 92.298%.

Question: With `N#CC(=Cc1cnc(-c2ccccc2)nc1)C(=O)NCc1ccco1` [9-M14, 2-cyano-N-[(furan-2-yl)methyl]-3-(2-phenylpyrimidin-5-yl)prop-2-enamide] as the molecule, how does the “% of control remaining” value read?
Answer: Its value is 95.2413%.

Question: For `COc1cc(Cl)c(C)cc1N1C(=O)C=CC1=O` [10-B15, 1-(4-chloro-2-methoxy-5-methylphenyl)-2,5-dihydro-1H-pyrrole-2,5-dione], which “% of control remaining” value is on record?
Answer: The value was 23.534%.

Question: With `C=CC(=O)N1CC[C@H](NS(C)(=O)=O)C1` [2-H21, N-[(3S)-1-(prop-2-enoyl)pyrrolidin-3-yl]methanesulfonamide] as the molecule, how does the “% of control remaining” value read?
Answer: Its value is 102.239%.

Question: Which “% of control remaining” value does the source give for `CC(Cl)C(=O)NCCc1ccc(F)cc1` (stereo not drawn) [6-F06, 2-chloro-N-[2-(4-fluorophenyl)ethyl]propanamide] here?
Answer: The value was 86.757%.

Question: For `CCOC(=O)C(C#N)=Cc1ccc(N2C(=O)C=CC2=O)cc1` [10-N11, ethyl 2-cyano-3-[4-(2,5-dioxo-2,5-dihydro-1H-pyrrol-1-yl)phenyl]prop-2-enoate], which “% of control remaining” value is on record?
Answer: Its value is 96.6297%.

Question: How did the “% of control remaining” value turn out when `CN1C(=O)Cc2cc(C(=O)CCl)ccc21` [10-G07, 5-(2-chloroacetyl)-1-methyl-2,3-dihydro-1H-indol-2-one] was run?
Answer: Its value is 54.3931%.

Question: Which “% of control remaining” value does the source give for `O=C1C=CC(=O)N1CCc1ccccc1F` [10-G03, 1-[2-(2-fluorophenyl)ethyl]-2,5-dihydro-1H-pyrrole-2,5-dione] here?
Answer: The value was 22.2872%.

Question: For `COc1ccc(Cl)cc1N1C(=O)C=CC1=O` [10-K10, 1-(5-chloro-2-methoxyphenyl)-2,5-dihydro-1H-pyrrole-2,5-dione], which “% of control remaining” value is on record?
Answer: The value was 24.1574%.

Question: Which “% of control remaining” value does the source give for `CC(C)NC(=O)C(C#N)=Cc1ccc(Cl)cc1` [9-C09, 3-(4-chlorophenyl)-2-cyano-N-(propan-2-yl)prop-2-enamide] here?
Answer: Its value is 85.3161%.

Question: With `O=C(CCl)Nc1cc2c(cc1[N+](=O)[O-])OCCCO2` [4-O05, 2-chloro-N-(8-nitro-3,4-dihydro-2H-1,5-benzodioxepin-7-yl)acetamide] as the molecule, how does the “% of control remaining” value read?
Answer: Its value is 108.001%.

Question: How did the “% of control remaining” value turn out when `COc1cc([N+](=O)[O-])ccc1NC(=O)CCl` [4-O07, 2-chloro-N-(2-methoxy-4-nitrophenyl)acetamide] was run?
Answer: The value was 100.582%.
